Measurements reported in PubChem BioAssay AID485364 (National Center for Advancing Translational Sciences (NCATS), 2010).
Hit rate of the full screen: of about 360,000 compounds, about 11,000 (3.1%) were called active. Roughly 4% stayed inconclusive and do not appear here. Calls come from the whole dose curve; as a rule, active = well fitted inhibition curve with a large enough effect; inconclusive = small, poorly fitted or top-dose-only effect; inactive = no such curve, though single readings can be large or run the other way. The entries come from a sample that favours actives as a whole. A call without a number means that no potency is given here.
Note: nearly all actives have a fitted effect of over 60% in size.
Potency is the fitted concentration of half-maximal effect.

The molecules below were run against Schistosoma mansoni thioredoxin glutathione reductase (TGR) (UniProt Q962Y6) (assay: qHTS Assay for the Inhibitors of Schistosoma Mansoni Peroxiredoxins). Settings: purified TGR, DTNB reduction, TNB absorbance 405 nm; series mostly up to 114 µM.
Procedure, shortened: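 Kinetic colorimetric format: TGR-catalysed, NADPH-driven DTNB reduction monitored via TNB absorbance. Enzyme dispensed at 20 nM; compound exposure 15 min at room temperature before reaction start.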
`COc1cccc(Nc2nc3ccccc3c3nncn23)c1` was tested, and the Potency was “inactive”. For `COc1ccc(CCNC(=O)Cn2c(=O)cc(C(F)(F)F)c3c(C)nn(C)c32)c(OC)c1`, the Potency was “inactive”. With `Cc1cc(C(=O)CCl)c(C)n1CC1COc2ccccc2O1` (configuration not stated) the Potency was 10 µM (active). For `COc1ccc(-c2cc(C(=O)N(C)CC(=O)Nc3ccccc3Cl)c3ccccc3n2)cc1OC`, the Potency was “inactive”. `c1ccc(CSc2nnc(-c3ccco3)c(-c3ccco3)n2)cc1` was tested, and the Potency was 2.82 µM (active). With `Cc1nc(SCC(=O)Nc2ccc(C(=O)O)cc2)n[nH]1` the Potency was “inactive”. With `COc1ccc(C(=O)CC2C(=O)N(C)C(=O)N(C)C2=O)cc1` the Potency was 25.1 µM (active). In the case of `COc1ccc(C)cc1Nc1nc2ccccc2c2nnc(C)n12`, the Potency is reported as “inactive”. `COc1ccc(NS(=O)(=O)c2ccc3oc(SCC(N)=O)nc3c2)cc1` was tested, and the Potency was “inactive”. For `CCOC(=O)c1ccc(NC(=O)c2c(NCc3cccs3)sc3c2CCCC3)cc1`, the Potency was “inactive”. With `COc1ccc(-c2cc(C(=O)Nc3sc4c(c3C(N)=O)CCCC4)no2)cc1` the Potency was “inactive”. In the case of `COc1ccc(-c2cc(C(=O)NCc3cc(OC)c(OC)c(OC)c3)[nH]n2)cc1`, the Potency is reported as “inactive”. For `Cc1nnc(N2CCCC(C(=O)NCCN(C)C)C2)c2nn(-c3ccccc3)c(C)c12` (configuration not stated), the Potency was “inactive”. For `CNC(=O)NC(=O)CSc1nnc(-c2ccc(F)cc2)n1CC1CCCO1` (configuration not stated), the Potency was “inactive”. With `COc1ccc(NC(=O)Cn2c(=O)n(Cc3ccc(C(=O)NCc4ccccc4Cl)cc3)c(=O)c3ccccc32)cc1` the Potency was “inactive”. With `Cc1ccc(CC2CC(=O)N(c3ccc4c(c3)OCCO4)C2=O)cc1` (configuration not stated) the Potency was “inactive”. For `COc1ccc(C(=O)CSc2c(C(C)C)cnc3c2c(=O)n(C)c(=O)n3C)cc1`, the Potency was “inactive”. In the case of `CCOC(=O)c1c(C)oc2nc(C)nc(N(CC(C)C)CC(C)C)c12`, the Potency is reported as “inactive”. In the case of `Cc1ccc(OCC(=O)Nc2ccc(Cl)c(-c3nc4ccccc4[nH]3)c2)cc1C`, the Potency is reported as “inactive”. In the case of `Cc1nnc(NC(=O)/C=C/c2ccco2)s1`, the Potency is reported as 22.4 µM (active). In the case of `Cc1nn(C)c(C)c1CN(C(=O)CCc1nnc(Cc2c[nH]c3ccccc23)o1)C(C)C`, the Potency is reported as 35.5 µM (active). `CCCCCn1c(CCCNC(=O)c2ccccc2OC)nc2ccccc21` was tested, and the Potency was “inactive”. `O=C(COC(=O)Cn1cnc2ccccc2c1=O)NCc1ccccc1Cl` was tested, and the Potency was “inactive”. For `COc1ccc(-c2nc3sc(CCNS(=O)(=O)c4ccc(F)c(C)c4)c(C)n3n2)cc1`, the Potency was “inactive”. In the case of `CCOC(=O)c1cc(-c2ccc(OC)c(S(=O)(=O)Nc3ccc(OC)cc3OC)c2)on1`, the Potency is reported as “inactive”. For `CCOC(=O)C1=C(c2ccccc2)Nc2ncnn2C1c1ccc(Cl)cc1` (configuration not stated), the Potency was “inactive”. For `Cc1ccc(C2C=C(c3ccc(Cl)cc3)Nc3nc(NC(=O)CCC(=O)O)nn32)cc1` (configuration not stated), the Potency was 17.8 µM (active). With `Cc1cc(NC(=O)Nc2ccccc2[N+](=O)[O-])no1` the Potency was “inactive”. In the case of `COc1ccc(N/C=C(\C2OC(=O)c3ccccc32)[N+](=O)[O-])cc1` (configuration not stated), the Potency is reported as “inactive”. `O=C1[C@@H]2C(Cc3ccc(O)cc3)NC3(C(=O)Nc4ccc(F)cc43)[C@@H]2C(=O)N1c1ccc(F)cc1` (some centres not stated) was tested, and the Potency was “inactive”. `COc1ccc(-c2cc(C(F)(F)F)n3nc(-c4ccccc4)cc3n2)cc1OC` was tested, and the Potency was “inactive”. For `O=C(CCC(=O)N/N=C/c1ccc(Br)o1)N/N=C/c1ccc(Br)o1`, the Potency was 35.5 µM (active). In the case of `Cc1ccc(S(=O)(=O)c2cn(Cc3ccccc3)c3cc(N4CCCC4)c(F)cc3c2=O)c(C)c1`, the Potency is reported as “inactive”. `COCCCNC(=O)Cc1ccc(-n2c(C)nc3cccnc32)cc1` was tested, and the Potency was “inactive”. In the case of `O=C(CNS(=O)(=O)c1ccccc1)N1CCN(C(=O)c2ccco2)CC1`, the Potency is reported as “inactive”. With `CCn1c(NC(=O)c2ccccc2)c(-c2cccs2)c(=O)c2ccccc21` the Potency was “inactive”. For `OC(COCc1ccco1)CN1CCN(c2ccccc2)CC1` (configuration not stated), the Potency was “inactive”. For `Cc1cc(NC(=O)c2cccc(Cl)c2)ccc1-c1cc2ccccc2oc1=O`, the Potency was “inactive”. In the case of `Cc1nnc(NC(=O)CSc2nc3c([nH]c4ccccc43)c(=O)n2-c2cccc(Cl)c2)s1`, the Potency is reported as “inactive”. `Cc1c(Cl)cccc1NC(=O)NCCCN1CCCC1=O` was tested, and the Potency was “inactive”. In the case of `CCc1nc2cccnc2n1-c1ccc(CC(=O)Nc2c(C)cccc2C)cc1`, the Potency is reported as “inactive”. With `COc1cc(OC)c(NC(=O)N2CC3CCCN3c3ccccc32)cc1Cl` (configuration not stated) the Potency was “inactive”. `CCS(=O)(=O)Nc1ccc(C2=NN(S(=O)(=O)c3ccc(F)cc3)C(c3ccco3)C2)cc1` (configuration not stated) was tested, and the Potency was 44.7 µM (active). `Cn1nc(-c2ccccc2)c(-c2ccccc2)c(C(=O)Nc2ccc(S(N)(=O)=O)cc2)c1=O` was tested, and the Potency was “inactive”. For `CCOc1ccc(N(CC)C(=O)c2cc3c(=O)oc4ccccc4c3s2)cc1`, the Potency was “inactive”. In the case of `CCOC(=O)c1cc2c(=O)n3ccccc3nc2n(CC2CCCO2)c1=NC(=O)c1ccc(C(C)(C)C)cc1` (configuration not stated), the Potency is reported as “inactive”. For `COc1ccc(NC(=O)CN(C)C(=O)c2n[nH]c3ccccc23)cc1`, the Potency was “inactive”. `Cc1cccc(N(CC(=O)N2CCOCC2)S(C)(=O)=O)c1` was tested, and the Potency was “inactive”. `Oc1cc2c(cc1CN1CCN(c3ccccc3)CC1)OCO2` was tested, and the Potency was 1.58 µM (active). In the case of `CCCNC(=O)c1ccc2c(c1)ncn2-c1ccc(C)cc1C`, the Potency is reported as “inactive”. `CCOc1ccc(S(=O)(=O)N(CC(=O)NCCSCc2ccc(C)cc2)c2ccccc2)cc1` was tested, and the Potency was “inactive”. `O=C(CCS(=O)(=O)c1ccccc1)NC1CCCC1` was tested, and the Potency was “inactive”. For `CCN(CCCNC(=O)c1cc(Nc2ccc(OC)cc2)nc2ccccc12)c1cccc(C)c1`, the Potency was “inactive”. With `O=C(Nc1cc(Cl)cc(Cl)c1)c1ccc2c(c1)N(Cc1cccc(Cl)c1)C(=O)c1ccccc1S2=O` (configuration not stated) the Potency was “inactive”. For `O=C(NCC1COc2ccccc2O1)C1(c2ccccc2)CCCC1` (configuration not stated), the Potency was “inactive”. With `O=C(CSc1ccsc1[N+](=O)[O-])N1CCCCC1` the Potency was 31.6 µM (active). `COc1cc(CN(C(=O)c2ccccc2Br)c2ccccn2)cc(OC)c1OC` was tested, and the Potency was “inactive”. `Cc1ccc(-c2nc(CS(=O)CC(=O)NC3CCCC3)c(C)o2)cc1` (configuration not stated) was tested, and the Potency was 22.4 µM (active). For `CCC1=Nc2cc(C(=O)NCC(C)c3ccccc3)ccc2Sc2ccc(C)cc21` (configuration not stated), the Potency was “inactive”. In the case of `Cc1ccc(-c2nn(-c3ccccc3)cc2CN(Cc2ccccc2)C(=O)CCC(=O)O)o1`, the Potency is reported as 7.94 µM (active). `COc1ccc(S(=O)(=O)NCCCCOc2ccc(Cl)cc2)cc1` was tested, and the Potency was “inactive”. For `CCCNc1ncnc2c1c(-c1ccccc1)cn2-c1ccc(OCC)cc1`, the Potency was “inactive”.
